Screening results: PubChem, National Center for Advancing Translational Sciences (NCATS)
3T3 cytotox – NIH 3T3 cell cytotoxicity | NIH 3T3 viability, CellTiter-Glo ATP luminescence, 48-72 h | Potency, µM (top dose mostly 96.7 µM), for the others: at the top dose activity change, negative = cytotoxicity, most hits filed as inhibitors | 4.3% of 94,000 active; note: nearly all actives have a fitted effect of over 55% in size
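Cells were seeded at 400 per well, treated with pin-transferred compound, and kept 48 or 72 hr at 37 °C before CellTiter-Glo addition and luminescence imaging of cellular ATP.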
FLuc inh – Photinus pyralis luciferase inhibition; P08659; purified P. pyralis luciferase, luminescence, biochemical; Potency, µM (doses to about 115 µM), actives largely listed as inhibitors; 2.5% of 76,000 active; note: nearly all actives have a fitted effect of over 65% in size
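Cell-free enzyme assay, 10nM P. pyralis luciferase, luciferin and ATP each at 10uM. Inhibition profiled over a 6-point titration, read as luminescence.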
NPR1 antag – antagonists of human natriuretic peptide receptor Npr1; P16066; HEK293 hNpr1 GloSensor cGMP, ANP-stimulated luminescence; Potency, µM (highest dose often 46.3 µM), for inactives: at the highest dose activity change, negative = inhibition, actives largely listed as inhibitors; 1.6% of 76,000 active; AID 1347048; calls by dose curve; note: nearly all actives have a fitted effect of over 60% in size
Target sequence (P16066 whole entry, looked up): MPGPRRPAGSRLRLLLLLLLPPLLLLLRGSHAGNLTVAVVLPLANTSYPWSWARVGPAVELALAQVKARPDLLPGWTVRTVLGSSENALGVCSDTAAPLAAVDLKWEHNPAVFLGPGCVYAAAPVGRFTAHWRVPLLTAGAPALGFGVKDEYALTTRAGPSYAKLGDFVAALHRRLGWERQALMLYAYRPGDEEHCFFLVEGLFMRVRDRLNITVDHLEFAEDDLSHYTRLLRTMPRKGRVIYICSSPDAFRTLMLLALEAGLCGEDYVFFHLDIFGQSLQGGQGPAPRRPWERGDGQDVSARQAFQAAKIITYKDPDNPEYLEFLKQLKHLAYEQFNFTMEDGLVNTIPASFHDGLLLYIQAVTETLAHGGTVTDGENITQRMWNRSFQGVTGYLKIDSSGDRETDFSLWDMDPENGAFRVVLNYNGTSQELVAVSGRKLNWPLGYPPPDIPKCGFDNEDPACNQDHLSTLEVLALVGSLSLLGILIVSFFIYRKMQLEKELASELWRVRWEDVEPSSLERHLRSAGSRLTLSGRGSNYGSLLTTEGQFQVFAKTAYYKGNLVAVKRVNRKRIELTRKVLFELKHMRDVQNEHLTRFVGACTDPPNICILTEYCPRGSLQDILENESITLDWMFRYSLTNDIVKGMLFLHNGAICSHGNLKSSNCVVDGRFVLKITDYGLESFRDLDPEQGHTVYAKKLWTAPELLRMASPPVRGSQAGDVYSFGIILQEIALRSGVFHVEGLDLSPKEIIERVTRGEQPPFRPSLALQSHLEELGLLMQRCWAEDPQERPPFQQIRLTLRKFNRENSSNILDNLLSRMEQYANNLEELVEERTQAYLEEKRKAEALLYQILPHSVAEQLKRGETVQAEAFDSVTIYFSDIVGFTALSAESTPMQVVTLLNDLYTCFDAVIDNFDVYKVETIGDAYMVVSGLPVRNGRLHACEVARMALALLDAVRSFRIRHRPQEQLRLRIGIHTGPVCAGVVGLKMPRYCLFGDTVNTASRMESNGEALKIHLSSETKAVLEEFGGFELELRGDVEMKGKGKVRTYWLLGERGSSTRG
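HEK293 cells stably expressing human Npr1 and cGMP GloSensor pGS-40F, loaded 2 h with 2% GloSensor reagent, given compound 30 min at room temperature. Luminescence read before and 20 min after 0.1 nM hNppA.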
HEK cytotox – kills HEK 293 cells; 6.6% of 94,000 active; AID 1345083; Potency, µM (doses to about 115 µM), inactives show at the top dose activity change, negative = cytotoxicity, usual class: inhibitors; HEK 293 viability, ATP luminescence (CellTiter-Glo), 48-72 h; note: nearly all actives have a fitted effect of over 60% in size
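Pintool-delivered compounds were incubated with HEK 293 cells (250 cells/well) at 37 degree Celsius for 48 or 72 hr. ATP-dependent luminescence (CellTiter-Glo) then reported remaining viable cells.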
Starred values were filed as active, the others as inactive; i = inactive; u = inconclusive; x = no result given; ! = a repeat was not active; [ ] = another dose, or the depositor's remark. An excerpt weighted towards active compounds, which were near 11% of everything screened. Unless noted, calls come from the whole dose curve; as a rule, active = well fitted curve in the direction sought with a large enough effect; inconclusive = small, poorly fitted or top-dose-only effect, or another doubt; inactive = no such curve, though single readings can be large; an effect the other way counts as inactive or inconclusive. % is set by controls: 0 for no effect and ±100 for the full control effect; potency is the fitted concentration of half-maximal effect.

SMILES	3T3 cytotox	FLuc inh	NPR1 antag	HEK cytotox
c1ccc(CCCc2noc(-c3ccc(N4CCCNCC4)nc3)n2)cc1	u	u	4.2%	22.4µM*
C=CCn1cc2c3c(cccc31)[C@H](CC(C)C)N[C@H](C(=O)NC1CCCC1)C2	31.6µM*	i	-0.3%[70.6 µM]	39.8µM*
Cc1nc(-c2ccc(OC3CCN(C(=O)NCC(C)C)C3)cc2)no1 (centres undefined)	u	i	u	u
CN1C(=O)C2(CCN(C(=O)CCC3CCCCC3)CC2)c2ccccc21	u	i	-4.3%	44.7µM*
CC(C)C1=NOC2(CCN(C(=O)c3ccc4c(c3)OCO4)C2)C1 (centres undefined)	79.4µM*	x	x	-30.4%
COc1cccc(-c2cnc3n[nH]c(-c4ccc5c(c4)OCO5)c3n2)c1	50.1µM*	i	-10.7%[70.6 µM]	u
O=C(NCCNC(=O)c1ccc(Cl)nc1)c1ccc(-c2cncnc2)cc1	-14.8%	x	x	u
C#CCNC(=O)c1nc(-c2cccnc2)c2ccccn12	89.1µM*	i	0.0%[70.6 µM]	-22.9%[172 µM]
COc1ccc(N2CC3CCC(C2)N3Cc2cccc(-c3cccnc3)c2)cc1	u	x	x	39.8µM*
COc1ccc(NC(=O)N[C@@H]2C=C[C@@H](c3c(C)nn(-c4ccccn4)c3C)C2)cc1	112µM*	u	-18.6%[70.6 µM]	70.8µM*
COCCN1C(=O)[C@@H]2C[C@@H](CN2Cc2cnc3ccccc3c2)Oc2ccccc21	100µM*	i	-1.9%[70.6 µM]	u
CCC(=O)N1CCCN(c2ccnc3ccnn23)CC1	u	x	x	-3.9%[172 µM]
Cn1c(=O)n([C@@H]2CCN(C(=O)CCc3nc4ccccc4s3)C2)c2ncccc21	u	x	x	-12.5%
Cc1ccc([S+](=O)([O-])N2CC(=O)N(CC3CC3)CC(C)(C)C2)cc1	u	x	x	-9.8%
CC(C)NC(=O)c1nc2cccnc2n(Cc2ccccc2)c1=O	-28.5%[138 µM]	x	x	u
COc1cccc(CCC(=O)N2CCC(Cc3nc(-c4ccccc4)no3)CC2)c1	u	i	u	u
O=C1COc2ccc(Nc3cccnc3)nc2CN1Cc1ccc(C(F)(F)F)cc1	u	i	-24.0%[70.6 µM]	89.1µM*
Cc1ccsc1C(=O)N1CCC(Oc2cccnc2)C1 (centres undefined)	i	i	4.2%	7.9%
CC(=O)Nc1cc(-c2cn(C)c(=O)n3cc(COc4ccc(Cl)cc4)nc23)ccn1	-40.6%[138 µM]	i	-13.1%[70.6 µM]	-49.8%[172 µM]
Cn1ncc2c(C(=O)NCc3cccc(Cl)c3)cc(-c3ccccc3)nc21	-24.7%	x	x	-20.5%
O=C(NCC1CCCCCC1)[C@@H]1CCCN1c1nccc(Nc2ccccc2Cl)n1	31.6µM*	x	x	25.1µM*
COc1ccccc1-c1cccc(CN2CCC(NC(=O)c3ccccc3C)CC2)c1	u	x	x	44.7µM*
Cc1nn(-c2ccccc2)c2c1C(C(C)C)N(C1CN(C(=O)C3CCCC3)C1)C2=O (centres undefined)	39.8µM*	x	x	44.7µM*
O=C(NCCc1ccccc1F)c1cn2cc(-c3ccc(C(F)(F)F)cc3)sc2n1	-27.3%	x	x	-13.9%
N#Cc1cccc(OCc2nc3c(n2Cc2ccccc2)C(=O)N(Cc2ccccc2F)CCN3)c1	28.2µM*	i	-21.4%	u
SMILES	3T3 cytotox	FLuc inh	NPR1 antag	HEK cytotox
COc1ccc(-c2cc(-c3c(C)noc3C)c3cncn3c2)cc1	u	i	-3.0%[70.6 µM]	u
Cc1cccc(-c2noc([C@@H]3Cc4nc[nH]c4CN3)n2)c1	-26.7%[230 µM]	50.1µM*	-1.6%[70.6 µM]	-4.0%[230 µM]
CC(C)(C)C1CCc2[nH]nc(C(=O)N3CCc4nn(CC#N)c(=O)n4CC3)c2C1 (centres undefined)	u	i	-7.3%	u
COC[C@@H]1CNC[C@H]1c1nc(C)no1	-6.8%	i	-4.4%	89.1µM*
Cc1cc2nc(CO[C@H]3CN(Cc4ccc(C(=O)O)cc4)C[C@H]3F)[nH]c2cc1C	-1.4%[174 µM]	22.4µM*	-2.6%[70.6 µM]	-8.1%[172 µM]
COc1ccc(-c2noc(CC3CCN(C(=O)c4cc(OC)c(OC)c(OC)c4)CC3)n2)cc1	12.6µM*	i	u	u
CC(C)c1ccc(CN2CCCC3(CCN(c4ncccc4C(N)=O)C3)C2)cc1 (centres undefined)	u	i	-6.5%	39.8µM*
CCOc1cc(C(=O)N2CCC(Cc3nc(-c4cnccn4)no3)CC2)cc(OCC)c1OCC	u	i	-2.9%	-14.7%
CCOc1ccccc1CN1CC[C@H](CNC(C)=O)[C@H](N(C)C)C1	-27.8%	i	4.2%	-20.1%
CC(=O)Nc1cccc(C(=O)N2CCC(c3n[nH]c(=O)n3-c3ccc(C)cc3)CC2)c1	i	i	-1.4%	-2.4%
COc1ccccc1S(=O)(=O)NC1CCCN(C2CCCCCC2)C1 (centres undefined)	-3.7%	i	1.2%	u
Cc1ccc(C(=O)N2CCc3onc(-c4cccc5ccccc45)c3C2)cc1	u	i	-3.8%	39.8µM*
O=C(NCc1ccc(C(F)(F)F)cc1)[C@@H]1Cc2nc[nH]c2CN1Cc1ccccn1	u	i	0.6%[70.6 µM]	-27.3%[172 µM]
CC(C)C(=O)Nc1ccc(C2(C(=O)NCc3cccs3)CCCCC2)cc1	31.6µM*	i	5.7%	u
O=C(NCC12CCCC=C1N(CC1CC1)C(=O)CC2)C1CCOCC1 (centres undefined)	-14.4%	x	x	-7.8%
COc1ccc(-c2cccc(C(=O)NCCCc3ccccc3)c2)nn1	u	x	x	79.4µM*
Cc1cc(C)cc(-c2ccc(CN3CCCC3C(=O)NC3CCCC3)cc2)c1 (centres undefined)	22.4µM*	x	x	28.2µM*
CC1=C[C@@H](CNC(=O)c2ccccc2)[C@H](C(C)C)C[C@H]1Cc1nc2ccncc2[nH]1	u	i	u	79.4µM*
Cc1cccc(CNC(=O)c2cc3n(n2)CC(c2ccc4c(c2)OCO4)OC3)c1 (centres undefined)	u	i	-4.8%	u
CCOC(=O)[C@H]1CN(C(=O)Cc2ccc(OC)cc2)[C@]2(C)C(=O)N(CC(=O)N(C)C)c3ccccc3[C@H]12	u	x	x	-13.5%
